Drawing on PubChem BioAssay (NCI), this text covers growth for seven compounds.

Test in all cases: NCI-60 one-dose screen, 48 h (100 = growth as untreated, 0 = no growth, -100 = all killed)
One test has as its system HCT-15 colon. To be noted: 10 µM unless noted.
The test system of the next test is HT29 colon. To be noted: 10 µM unless noted.
The test system of a further test is SNB-75 CNS. The following applies: 10 µM unless noted.
For a further test, the system named is SNB-19 CNS. The following applies: 10 µM unless noted.
The test system of the next test is U251 CNS. To be noted: 10 µM unless noted.
Another test relates to PC-3 prostate. To be noted: 10 µM unless noted.
The test system of another test is SK-MEL-5 melanoma. The following applies: 10 µM unless noted.
Another test deals with UACC-62 melanoma. To be noted: 10 µM unless noted.
In a further test the test system is LOX IMVI melanoma. To be noted: 10 µM unless noted.
In the next test the test system is SK-MEL-28 melanoma. To be noted: 10 µM unless noted.
Another test deals with SK-MEL-2 melanoma. The following applies: 10 µM.
A further test concerns EKVX NSCLC. The following applies: 10 µM unless noted.
Another test relates to SN12C renal. To be noted: 10 µM unless noted.
A further test has as its system UO-31 renal. The following applies: 10 µM unless noted.
In a further test the test system is TK-10 renal. To be noted: 10 µM unless noted.
A further test relates to ACHN renal. The following applies: 10 µM unless noted.
The test system of another test is CAKI-1 renal. To be noted: 10 µM unless noted.
The next test has as its system CCRF-CEM leukemia. To be noted: 10 µM unless noted.
Another test deals with MOLT-4 leukemia. The following applies: 10 µM unless noted.

About 83,000 compounds went through this panel and 20% of them were active in at least one assay; those are over-represented in the sample as a whole.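 Values shown are percent growth following 48 h exposure of cells in 96-well plates to a single concentration of compound; below 10 was considered active.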 Values without a mark were called inactive. Active and inactive are the calls of the source.

As for `COc1ccc2c(CCCc3ccc(Cl)cc3Cl)c3[n+](cc2c1OC)CCc1cc2c(cc1-3)OCO2`, the growth was 24.4% in the test with HCT-15 colon; -15.6% (active) with HT29 colon; 15.2% with SNB-75 CNS; 16.7% in the test on SNB-19 CNS; 3.76% (active) with U251 CNS; -14.2% (active) in the test with PC-3 prostate. Moreover, the growth in the test with SK-MEL-5 melanoma was -99.6% (active); in the test with UACC-62 melanoma, -68.2% (active); in the test on LOX IMVI melanoma, -80.3% (active); in the test on SK-MEL-28 melanoma it was -35.6% (active); in the test with SK-MEL-2 melanoma it was -22.8% (active); in the test with EKVX NSCLC, 23.1%. Besides, the growth was -24.9% (active) in the test on SN12C renal; 25.4% in the test on UO-31 renal; 0.636% (active) in the test with TK-10 renal; 21.9% in the test on ACHN renal; 71.9% with CAKI-1 renal; 5.42% (active) in the test with CCRF-CEM leukemia. Further, in the test with MOLT-4 leukemia, the growth is -9.91% (active).
For `C=C1C[C@H](O)[C@H](Br)C(C)(C)[C@@]12CCC(C)=C(Cl)C2`, the growth was -4.29% (active) with HCT-15 colon; 3.04% (active) with HT29 colon; 52.9% in the test on SNB-75 CNS; 40.7% with SNB-19 CNS; 20.4% with U251 CNS; 16.6% in the test on PC-3 prostate. The growth in the test with SK-MEL-5 melanoma is -60.8% (active); in the test on UACC-62 melanoma, -11.8% (active); with LOX IMVI melanoma it was -5.6% (active); in the test with SK-MEL-28 melanoma, 30.1%; in the test with SK-MEL-2 melanoma, 6.3% (active); with EKVX NSCLC, 13.5%. Further, the growth is 22.6% in the test with SN12C renal; 37.1% in the test on UO-31 renal; 31% with TK-10 renal; 24.2% in the test with ACHN renal; 16.3% in the test on CAKI-1 renal; 21.6% in the test with CCRF-CEM leukemia. For the same compound, the growth in the test with MOLT-4 leukemia was -8.16% (active).
Take `CCCCCCC1(/C=N/NC(N)=O)NC(=O)NC1=O` (stereo not drawn): the growth in the test with HCT-15 colon is 98.3%; with HT29 colon, 76.9%; in the test on SNB-75 CNS, 82.2%; with SNB-19 CNS, 105%; in the test with U251 CNS it was 94.3%; in the test on PC-3 prostate, 91.8%. The growth was 96.9% in the test with SK-MEL-5 melanoma; 99% with UACC-62 melanoma; 97.4% in the test on LOX IMVI melanoma; 106% in the test with SK-MEL-28 melanoma; 98.8% with SK-MEL-2 melanoma; 91.8% in the test with EKVX NSCLC. In addition, the growth in the test on SN12C renal was 105%; in the test on UO-31 renal, 87.2%; with TK-10 renal, 99.1%; in the test on ACHN renal it was 105%; in the test with CAKI-1 renal, 91.7%; in the test on CCRF-CEM leukemia it was 102%. Besides, the growth in the test on MOLT-4 leukemia was 101%.
For `O=C1CC(c2ccc3c(c2)OCO3)c2ncn(-c3ccc(Cl)cc3)c2N1` (stereo not drawn), the growth with HCT-15 colon was 24.2%; with HT29 colon, 10.9%; in the test with SNB-75 CNS, 30.1%; in the test with SNB-19 CNS, 47.8%; in the test with U251 CNS, 21.9%; in the test with PC-3 prostate, 45.1%. For the same compound, the growth was 24.8% in the test with SK-MEL-5 melanoma; 34.4% in the test on UACC-62 melanoma; 51.7% in the test on LOX IMVI melanoma; 55.4% in the test with SK-MEL-28 melanoma; 43.4% with SK-MEL-2 melanoma; 68.2% in the test with EKVX NSCLC. Besides, the growth with SN12C renal is 56.6%; with UO-31 renal it was 61.3%; in the test with TK-10 renal, 67.9%; with ACHN renal it was 53.9%; in the test on CAKI-1 renal, 37.1%; in the test on CCRF-CEM leukemia it was 28.2%. Besides, the growth in the test on MOLT-4 leukemia is 32%.
For `COc1ccc2c(c1OC)C(=O)O[C@@H]2[C@H]1c2c(c(C#CC#Cc3ccc(F)c(F)c3)c3c(c2OC)OCO3)CCN1C`, the growth in the test with HCT-15 colon is 56.8%; with HT29 colon, 92.3%; in the test on SNB-75 CNS, 89.6%; in the test with SNB-19 CNS, 103%; in the test with U251 CNS, 88.4%; in the test with PC-3 prostate, 50.8%. Moreover, the growth in the test on SK-MEL-5 melanoma is 66.2%; in the test with UACC-62 melanoma it was 69.5%; in the test with LOX IMVI melanoma it was 90.9%; in the test with SK-MEL-28 melanoma, 96.3%; with SK-MEL-2 melanoma, 91.8%; in the test on EKVX NSCLC, 90.3%. In addition, the growth in the test on SN12C renal was 100%; in the test with UO-31 renal, 70.5%; in the test with TK-10 renal, 95.3%; with ACHN renal it was 95%; with CAKI-1 renal, 86.6%; with CCRF-CEM leukemia, 101%. Besides, the growth in the test on MOLT-4 leukemia was 89%.
Consider `O=C1CC(c2ccc(Cl)cc2)c2ncn(-c3cccc(Cl)c3)c2N1` (stereo not drawn), for which the growth was 27.7% in the test with HCT-15 colon; 28.8% with HT29 colon; 36.2% in the test on SNB-75 CNS; 50% with SNB-19 CNS; 36.3% with U251 CNS; 67.7% in the test on PC-3 prostate. Further, the growth was 34.1% in the test on SK-MEL-5 melanoma; 33.9% in the test with UACC-62 melanoma; 47.5% with LOX IMVI melanoma; 54.8% in the test with SK-MEL-28 melanoma; 44.8% in the test with SK-MEL-2 melanoma; 73.5% in the test with EKVX NSCLC. Besides, the growth in the test with SN12C renal was 56.1%; in the test with UO-31 renal, 50.5%; in the test with TK-10 renal it was 95.8%; with ACHN renal it was 52.6%; with CAKI-1 renal, 75.3%; in the test on CCRF-CEM leukemia, 60.4%. For the same compound, in the test on MOLT-4 leukemia, the growth was 44.4%.
In the case of `CCC1(/C=N/NC(N)=S)NC(=O)NC1=O` (stereo not drawn), the growth was 107% with HCT-15 colon; 94.9% in the test with HT29 colon; 95.9% in the test on SNB-75 CNS; 109% in the test with SNB-19 CNS; 86.8% in the test on U251 CNS; 85.1% in the test with PC-3 prostate. In addition, the growth with SK-MEL-5 melanoma was 102%; in the test on UACC-62 melanoma it was 104%; in the test with LOX IMVI melanoma, 102%; with SK-MEL-28 melanoma it was 111%; with SK-MEL-2 melanoma, 109%; in the test on EKVX NSCLC, 104%. The growth with SN12C renal was 95.6%; with UO-31 renal, 87.5%; in the test with TK-10 renal, 102%; in the test on ACHN renal it was 109%; in the test with CAKI-1 renal, 94.1%; with CCRF-CEM leukemia, 102%. Besides, in the test with MOLT-4 leukemia, the growth is 90%.
